From PubChem BioAssay (NCI) come the findings set out here.

Compounds without any hit were thinned out: in the full panel of roughly 83,000, 20% have a hit.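 Cell lines were cultured in 96-well plates, exposed to a single compound concentration, and assessed for percent growth 48 hours later.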 The source made the active and inactive calls.

This test relates to SK-OV-3 ovarian. As to the kind of experiment: NCI-60 one-dose screen, 48 h (100 = growth as untreated, 0 = no growth, -100 = all killed). The note with it: 10 µM unless noted. As for the experimental part:
Growth inhibition of the SK-OV-3 human tumor cell line is measured as a screen for anti-cancer activity. Cells are grown in 96 well plates and exposed to the test compound for 48 hours. Compounds are tested at a single concentration, which is 10^-5 M for most compounds. The reported endpoint is percent growth (GI% or GIPRCNT), where numbers from 0 - 100% represent growth inhibition, and numbers from -100% - 0 represent cell death. For example, a value of 40 represents 60% growth inhibition. A value of 0 means no net growth occurred over the course of the experiment. A value of -40 indicates 40% of cells at the beginning of the experiment died by the end of the experiment. A value of -100 means all cells are dead at the end of the experiment.
NCI-60 Human Tumor Cell Lines Screen was performed using the standard one-dose NCI protocol, which is described in more detail at https://dtp.cancer.gov/discovery_development/nci-60/default.htm.
Compounds with GIPRCNT values below 10 were considered active. Activity score was based on GIPRCNT using the following formula: […]
Score is 0 for GIPRCNT values of 100 or above, 50 for GIPRCNT values of 0, and 100 for GIPRCNT values of -100.
On to `O=C(O)c1ccc(-n2cc(CNc3ccc(C(F)(F)F)cc3)c(-c3ccccc3)n2)cc1`, for which the growth was 103% (inactive).

As for `CCn1cc(C(=O)O)c(=O)c2cc(F)c(N3CCN(S(=O)(=O)c4ccc(OC)c(OC)c4)CC3)cc21`, the growth was 135% (inactive).

Take `CNC(=O)c1cc(Oc2ccc3c(c2)sc2nc(-c4ccc(Cl)cc4)cn23)ccn1`: the growth is 66.2% (inactive). As for `N=C(N)c1ccc(-c2ccc(-c3ccc(Cl)cc3)o2)nc1`, the figure is -96.7% (active); as for `C=C1C(=O)O[C@H]2[C@H]1CC/C(Cn1cc(-c3ccsc3)nn1)=C\CC[C@@]1(C)O[C@@H]21`, 83.1% (inactive). As for `CC/C=C\C[C@H](O)C/C=C1/C(=O)C(Cl)=C[C@@H]1C/C=C\CCCC(=O)OC`, the growth is 8.03% (active). As for `COc1ccccc1OCC(=O)Nc1sc2c(c1C(N)=O)CCC2`, the figure is 69.9% (inactive). For `COc1ccc(C2=CC(c3ccc(Oc4ccnc5cc(Cl)ccc45)c(OC)c3)c3c(nc(OC)[nH]c3=O)N2)cc1` (stereo not given) the value was 102% (inactive).

As for `O=C1CCC/C=C\C[C@H]2C=CC(=O)/C2=C/C[C@H](C/C=C\CC(F)(F)F)O1`, the growth was -7.52% (active). On to `O=C(Nc1ccc(I)cc1)c1cc([N+](=O)[O-])ccc1O`, for which the growth is 38.6% (inactive).

In the case of `COc1ccc(-c2nc3sccn3c2-c2ccnc(NCCCNS(=O)(=O)c3ccc(C)cc3)n2)cc1`, the growth is 56.1% (inactive).

Take `O=C1CCCCC=C1C[N+](=O)[O-]`: the growth is 99.1% (inactive). With `COc1cccc(-c2nc3sccn3c2-c2ccnc(NCCCNS(=O)(=O)c3ccc(F)cc3)n2)c1`, the growth is 72.7% (inactive).

Take `COc1cc(CCn2nnc3c(NCCCCO)ncnc32)cc(OC)c1`: the growth is 111% (inactive). As for `O=C(N/N=C/c1c(Cl)cccc1Cl)c1ccccc1Nc1ccnc(C(F)(F)F)c1`, the figure is 76.9% (inactive).

For the molecule `CC(=O)Nc1nc(C(=O)N2N=C(C)/C(=C/c3ccccc3)C2=O)cs1`, the growth was 97.6% (inactive). For `O=C(O)C(=Cc1c2ccccc2cc2ccccc12)C(=O)O`, the growth was 107% (inactive). As for `C=CCc1cc(Cl)cc2c(OC(C)=O)c(C(C)=O)c(-c3ccccc3)nc12`, the figure is 99.9% (inactive).

As for `O=C1CCCCN1CCCCC#Cc1ccccc1C#Cc1ccccn1`, the growth was 118% (inactive). For `Nc1ccc(S(=O)(=O)c2ccc(Cl)cc2)cc1`, the growth was 109% (inactive).

`CC(CCc1ccccc1)NC(=O)c1n[nH]c(=O)c2ccccc12` (stereo not given): the growth was 118% (inactive).

For `COc1cccc(/C=C/c2c(C(=O)O)cccc2[N+](=O)[O-])c1OC`, the growth is 88.2% (inactive). For `CCN1C(=O)N(CC)C2Nn3c(s/c(=C\c4cccc(F)c4)c3=O)=NC21` (stereo not given) the value was 102% (inactive); for `CCN(C(=O)c1cc2ccccc2[nH]1)[C@H]1CCC[C@@H](NCc2ccc(OC)cc2)C1`, 96.6% (inactive). For `COc1ccc(C(=O)/C=C/c2cc(C(=O)c3cc(OC)c(OC)c(OC)c3)ccc2OC)cc1` the value was 90% (inactive). Regarding `CCOC(=O)c1cc(/C(=N\O)c2cc(OC)c(OC)c(OC)c2)n2c(C)cccc12`, the growth is 38.4% (inactive). As for `COc1ccc2c(c1)C=CC(C#N)N2C(=O)c1ccccc1` (stereo not given), the figure is 43.5% (inactive); as for `O=S=Nc1ccc([N+](=O)[O-])cc1`, 103% (inactive); as for `CC(=O)/C=C/c1cc2cc(Cl)ccc2[nH]c1=O`, 88.7% (inactive). As for `CCNc1nc(N2CC(=O)Nc3cc(OC)ccc32)c2ccccc2n1`, the growth is 27.4% (inactive). For `Cc1ccc(C(=O)c2sc3nc4c(cc3c2N)CCCC4)c(C)c1` the value was 19.9% (inactive).

As to `CCCOC(=O)C1(O)CCCC1`, the growth is 111% (inactive). As for `COc1cc(C(=O)/C=C/c2cc(C(=O)c3cc(OC)c(OC)c(OC)c3)ccc2OC)ccc1N`, the figure is 32.5% (inactive).

Turning to `Cc1ccc2c(c1)C(C)Cc1c(ncnc1-n1cnc3ccccc31)N2C` (stereo not given), the growth is 43.5% (inactive). For `Nc1cc2c(cc1N)-c1cc(N)c(N)cc1C2` the value was 99.2% (inactive); for `CC(C)C[C@H](NC(=O)Cn1ccc(NCc2ccccc2)cc1=O)B(O)O`, 56.5% (inactive); for `O=S(=O)(c1ccccc1)n1ccc(-c2ccc3c(c2)CCO3)n1`, 104% (inactive). As for `CCCCCCc1nc2c(c(C)nn2-c2ccccc2)c2c1CCCCC2`, the figure is 95% (inactive).

Take `Clc1ccc(-c2nc(-c3ccco3)cn3ccnc23)cc1`: the growth was -14.7% (active).

Turning to `C/C(=C\c1csc(C)n1)[C@@H]1C[C@@H]2O[C@]2(C)CCC[C@H](C)[C@H](O)[C@@H](C)C(=O)C(C)(C)[C@@H](O)CC(=O)N1`, the growth was -8.54% (active).
